Experimental findings from PubChem BioAssay (EPA / NIEHS) are described below.

As usually defined, the AC50 is the midpoint of the concentration-response curve, whichever way the signal moves.

Read-out in experiment [1]: Human Leukocyte Antigen - DR isotype (HLADR), HLA-DRA (gene 3122)
Nature of the experiment: BSK_3C_HLADR: BioMAP Diversity Plus: 3C Assay for Human Leukocyte Antigen - DR isotype (HLADR) Biomarker Activity (AID 2283019). The conditions noted are these: primary human endothelial cells (HUVEC); actives raise or lower the signal. Summed up: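 Primary human umbilical vein endothelial cells (3C system) were dosed with compound and cell-surface HLA-DR was quantified by ELISA at 24 h. Activity was fitted bidirectionally against DMSO as negative control and baseline.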

Read-out in experiment [2]: Vascular endothelial growth factor receptor 2 (Homo sapiens) (UniProt P35968)
Nature of the experiment: BSK_4H_VEGFRII: BioMAP Diversity Plus: 4H Assay for Vascular endothelial growth factor receptor 2 (VEGFR2) Biomarker Activity (AID 2283031). The following applies: primary human endothelial cells (HUVEC); actives raise or lower the signal. Summed up:
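Primary human umbilical vein endothelial cells in the BioMAP 4H system were dosed with test chemical, and 24 h later VEGFRII was measured by ELISA. Activity was fitted bidirectionally against DMSO as negative control and baseline.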

Read-out in experiment [3]: Interleukin-8 (IL8), CXCL8 (gene 3576)
Kind of experiment: BSK_CASM3C_IL8: BioMAP Diversity Plus: CASM3C Assay for Interleukin-8 (IL8) Biomarker Activity (AID 2283042).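 Also: IL-8 protein level quantified by ELISA.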 The following applies: primary human coronary artery smooth muscle cells; actives raise or lower the signal.

Read-out in experiment [4]: Monokine induced gamma interferon (MIG), CXCL9 (gene 4283)
Nature of the experiment: BSK_CASM3C_MIG: BioMAP Diversity Plus: CASM3C Assay for Monokine induced gamma interferon (MIG) Biomarker Activity (AID 2283048).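 Also: MIG protein level measured by ELISA.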 The following applies: primary human coronary artery smooth muscle cells; actives raise or lower the signal.

Read-out in experiment [5]: Urokinase-type plasminogen activator receptor (uPAR), PLAUR (gene 5329)
Kind of experiment: BSK_CASM3C_uPAR: BioMAP Diversity Plus: CASM3C Assay for Urokinase-type plasminogen activator receptor (uPAR) Biomarker Activity (AID 2283054).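 Also: cell-surface uPAR protein level quantified by ELISA.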 The conditions noted are these: primary human coronary artery smooth muscle cells; actives raise or lower the signal.

Read-out in experiment [6]: Tissue Factor, F3 (gene 2152)
Nature of the experiment: BSK_LPS_TissueFactor: BioMAP Diversity Plus: LPS Assay for Tissue Factor Biomarker Activity (AID 2283084). The following applies: primary human HUVEC with PBMC; actives raise or lower the signal. Summed up: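 Human umbilical vein endothelial cells co-cultured with peripheral blood mononuclear cells were dosed and stimulated with LPS. Cell-surface CD142 was quantified by ELISA at 24 h. Activity was fitted bidirectionally against DMSO baseline.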

Read-out in experiment [7]: Vascular cell adhesion molecule 1 (VCAM1), VCAM1 (gene 7412)
Nature of the experiment: BSK_LPS_VCAM1: BioMAP Diversity Plus: LPS Assay for Vascular cell adhesion molecule 1 (VCAM1) Biomarker Activity (AID 2283086). The following applies: primary human HUVEC with PBMC; actives raise or lower the signal. Summed up:
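VCAM-1 quantified by ELISA in an LPS-activated co-culture of human endothelial cells and peripheral blood mononuclear cells, read 24 h post-treatment. Fitted in both directions versus DMSO; parallel SRB staining flags overt cytotoxicity.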

Read-out in a further experiment: CD40, CD40 (gene 958)
Kind of experiment: BSK_SAg_CD40: BioMAP Diversity Plus: SAg Assay for CD40 Biomarker Activity (AID 2283088). The following applies: primary human HUVEC with PBMC; actives raise or lower the signal. An outline of the steps: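 Human umbilical vein endothelial cells co-cultured with PBMC; CD40 levels measured by ELISA with fluorescence read-out 24 h after chemical dosing. Gain or loss of signal fitted bidirectionally against DMSO baseline.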

Read-out in experiment [8]: Interleukin-8 (IL8), CXCL8 (gene 3576)
Nature of the experiment: BSK_SAg_IL8: BioMAP Diversity Plus: SAg Assay for Interleukin-8 (IL8) Biomarker Activity (AID 2283094). The following applies: primary human HUVEC with PBMC; actives raise or lower the signal. Summed up:
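ELISA readout of IL-8 from a superantigen-activated endothelial/PBMC primary human co-culture, taken 24 h post-dosing and fitted in both directions against DMSO; parallel SRB total-protein staining flags overt cytotoxicity.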

A short description of experiment [9]: BSK_SAg_SRB: Viability Assessment in the BioMAP Diversity Plus: SAg Assay (AID 2283096).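 Also: cells read one day after compound addition; hits may be either gain or loss of signal compared with DMSO.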 The following applies: primary human HUVEC with PBMC. An outline of the steps:
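This overt-cytotoxicity endpoint quantifies protein in human endothelial/PBMC co-cultures at 24 h using SRB absorbance (560 nm) after trichloroacetic acid fixation. Values reflect signal change from the DMSO negative control, fitted bidirectionally.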

Experiment [10] is described as follows: BSK_BT_PBMCCytotoxicity: PBMC Cytotoxicity Assessment in the BioMAP Diversity Plus: BT Assay (AID 2284225).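 Also: PBMC viability measured by Alamar Blue dye reduction fluorescence.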 The following applies: primary human B cells with PBMC. Summed up: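 Viability by Alamar Blue reduction (6 h, ex/em 546/580 nm) after 90 h culture of SEB/TSST-1-activated PBMC (20 ng/mL each) given compound 1 h before activation. DMSO served as baseline for curve fitting.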

Read-out in experiment [11]: Secreted IgG (sIgG), gene 3500
Kind of experiment: BSK_BT_sIgG: BioMAP Diversity Plus: BT Assay for Secreted IgG (sIgG) Biomarker Activity (AID 2284226). The conditions noted are these: primary human B cells with PBMC. Summed up:
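ELISA quantitation of secreted IgG from human B cells co-cultured with PBMC, sampled 24 h post-dosing. Values fitted relative to DMSO vehicle as baseline, positive fitting direction.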

Experiment [12] can be described thus: BSK_BT_Bcell_Proliferation: Viability Assessment in the BioMAP Diversity Plus: BT Assay for B cell Proliferation (AID 2284227). The conditions noted are these: primary human B cells with PBMC. An outline of the steps: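 SRB-based protein staining (0.1% SRB after 10% TCA fixation, 560 nm) quantifies proliferation in human B cells co-cultured with PBMC, 72 h post-dosing, with signal gain scored relative to DMSO negative control.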

Read-out in experiment [13]: Interleukin 17A (IL17A), IL17A (gene 3605)
Nature of the experiment: BSK_BT_xIL17A: BioMAP Diversity Plus: BT Assay for Interleukin 17A (IL17A) Biomarker Activity (AID 2284229). The conditions noted are these: primary human B cells with PBMC. Summed up:
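B cells co-cultured with PBMC were exposed to test chemicals, and secreted IL-17A was quantified 24 h after dosing by Luminex xMAP bead immunoassay. Activity was fitted in the gain direction against DMSO as baseline.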

Read-out in experiment [14]: Collagen III, COL3A1 (gene 1281)
Nature of the experiment: BSK_MyoF_CollagenIII: BioMAP Diversity Plus: MyoF Assay for Collagen III Biomarker Activity (AID 2284239). The conditions noted are these: primary human lung fibroblasts. Summed up: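 Human lung fibroblasts were dosed with chemicals and, 24 hours later, collagen III was measured by ELISA. Activity was fitted in the positive direction against the DMSO negative-control baseline.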

Read-out in experiment [15]: Interleukin 2 (IL2), IL2 (gene 3558)
Kind of experiment: BSK_BT_xIL2: BioMAP Diversity Plus: BT Assay for Interleukin 2 (IL2) Biomarker Activity (AID 2284245). The following applies: primary human B cells with PBMC. Summed up:
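Secreted IL-2 was read by Luminex xMAP from B cells co-cultured with PBMC (human primary) 24 h post-dosing; activity was analysed as gain of signal relative to DMSO vehicle.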

Read-out in experiment [16]: Collagen IV, COL4A1 (gene 1282)
Kind of experiment: BSK_MyoF_CollagenIV: BioMAP Diversity Plus: MyoF Assay for Collagen IV Biomarker Activity (AID 2284247). The conditions noted are these: primary human lung fibroblasts. Summed up: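 Collagen IV quantified by ELISA in human lung fibroblast cultures 24 h after chemical treatment, with DMSO as baseline. Parallel SRB staining (0.1% SRB after TCA fixation, 560 nm) flags overt cytotoxicity.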

Read-out in experiment [17]: Plasminogen activator inhibitor-1 (PAI1), SERPINE1 (gene 5054)
Nature of the experiment: BSK_MyoF_PAI1: BioMAP Diversity Plus: MyoF Assay for Plasminogen activator inhibitor-1 (PAI1) Biomarker Activity (AID 2284256).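 As to outcome: PAI-1 protein level measured by ELISA in fibroblast cultures; PAI-1 read 24 h after compound addition.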 The following applies: primary human lung fibroblasts. An outline of the steps: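 ELISA read-out of PAI-1 from primary human lung fibroblast cultures 24 h after dosing; gain-of-signal fit versus DMSO control.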

Read-out in experiment [18]: Matrix Metallopeptidase 1 (MMP1), MMP1 (gene 4312)
Nature of the experiment: BSK_MyoF_MMP1: BioMAP Diversity Plus: MyoF Assay for Matrix Metallopeptidase 1 (MMP1) Biomarker Activity (AID 2284268). The conditions noted are these: primary human lung fibroblasts. An outline of the steps: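 ELISA readout of MMP1 in primary human lung fibroblast cultures, 24 h post-dosing. Gain of signal versus DMSO vehicle control defines activity. Parallel SRB staining (0.1% after 10% TCA fixation, 560 nm) flags overt cytotoxicity.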

Experiment [19] has as its target Estrogen receptor (Homo sapiens) (UniProt P03372). Nature of the experiment: ATG_ERa_TRANS: Attagene TRANS-FACTORIAL HepG2 Assay for human Estrogen Receptor alpha (ERa) (AID 2282970; active = hit-call score of the fitted dose curve at least 0.9, where 1 is the maximum). The following applies: HepG2 Attagene TRANS ERa GAL4 reporter, mRNA. Summed up: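 One of 30 multiplexed endpoints from a HepG2 TRANS system, this one reports ERa-Gal4-driven reporter mRNA. Transcripts were quantified 24 hours post-dosing by fluorescent RT-PCR and capillary electrophoresis, with activity scored as induction over DMSO.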

Records with an inconclusive call do not appear. Activity calls are given as the source filed them. The calls were made as follows, unless noted: active = hit-call score of the fitted dose curve at least 0.9, where 1 is the maximum; inactive = score below 0.9.

Sequence of Estrogen receptor (Homo sapiens) (P03372 whole entry, looked up, the tested form may be a part): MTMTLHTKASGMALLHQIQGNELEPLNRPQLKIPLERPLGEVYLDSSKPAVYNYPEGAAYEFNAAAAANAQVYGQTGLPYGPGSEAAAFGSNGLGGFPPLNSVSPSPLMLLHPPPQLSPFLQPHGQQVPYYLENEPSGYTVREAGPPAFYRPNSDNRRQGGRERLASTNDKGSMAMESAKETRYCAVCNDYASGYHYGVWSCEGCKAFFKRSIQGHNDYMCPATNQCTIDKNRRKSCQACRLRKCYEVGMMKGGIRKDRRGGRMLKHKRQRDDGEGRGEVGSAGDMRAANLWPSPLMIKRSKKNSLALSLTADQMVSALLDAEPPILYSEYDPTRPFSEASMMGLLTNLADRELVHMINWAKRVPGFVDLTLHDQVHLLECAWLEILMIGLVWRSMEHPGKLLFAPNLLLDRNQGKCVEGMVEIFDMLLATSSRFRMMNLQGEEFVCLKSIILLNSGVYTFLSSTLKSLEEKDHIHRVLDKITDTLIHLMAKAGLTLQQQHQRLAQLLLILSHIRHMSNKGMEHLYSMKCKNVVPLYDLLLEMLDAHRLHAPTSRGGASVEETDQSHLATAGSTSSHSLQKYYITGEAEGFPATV

For `C=CCN(CC=C)C(=O)C(Cl)Cl`, the outcome in experiment [1], in [2], in experiment [3], in experiment [4], in [5] and in experiment [6] was inactive. Moreover, the outcome in experiment [7] is “inactive”; in the experiment with CD40, CD40 (gene 958), “inactive”; in experiment [8], “inactive”; in experiment [9], “inactive”; in [10] it was “inactive”; in experiment [11] it was “inactive”. The result in [12], in experiment [13], in experiment [14], in experiment [15], in [16] and in experiment [17] was inactive. Further, the result in experiment [18] was inactive.

With `COc1cc(OC)c(OC)cc1C=O`, the compound was classed as inactive in experiment [19].

For `COCC(=O)N(c1c(C)cccc1C)N1CCOC1=O`, the result in [1], in experiment [2], in experiment [3], in [4], in experiment [5] and in [6] was inactive. Besides, the outcome was “inactive” in experiment [7]; “inactive” with CD40, CD40 (gene 958); “inactive” in [8]; “inactive” in [9]; “inactive” in experiment [10]; “inactive” in experiment [11]. Besides, the result in [12], in [13], in experiment [14], in experiment [15], in [16] and in [17] was inactive. Further, the result in experiment [18] was inactive.

On to `O=[N+]([O-])C=Cc1ccccc1`, for which the AC50 in [1] is 2.15 µM (active); in experiment [3] it was 20 µM (active); in experiment [4], 27.1 µM (active); in [5], 8.89 µM (active); in experiment [6] it was 10.7 µM (active); in [7] it was 8.21 µM (active). Moreover, the AC50 was 20 µM (active) in the experiment with CD40, CD40 (gene 958); 11.3 µM (active) in experiment [8]; 12.6 µM (active) in experiment [9]; 7.36 µM (active) in experiment [10]; 5.7 µM (active) in [11]; 6.33 µM (active) in experiment [12]. For the same compound, the AC50 in [13] was 5.44 µM (active); in experiment [14], 13.8 µM (active); in experiment [15], 6.08 µM (active); in [16], 3.97 µM (active); in experiment [17] it was 12.3 µM (active). Moreover, the result in experiment [2] and in experiment [18] was inactive.

`C[N+](C)=CCl`: the call in [19] was inactive.

On to `SCc1ccco1`, for which the AC50 in experiment [19] is 54.1 µM (active).

For `CCCCOP(=O)(O)OCCCC`, the compound was classed as inactive in experiment [19].
